Data published in the supplement of paper PMC6555819.

Columns and labels:
Assay in all cases: PBM binding z-score (relative to random genomic background probes); higher = stronger binding; sequences stand for … in GC…GCGATTGACAGCGTAGAATGAAGG
[1] = system: FXR:RXRa (NR concentration 270 nM, RXRa partner concentration 90 nM)
Summary of the method: (§1)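 Binding z-scores were set against random background probes. The data came from custom Agilent 4×180K protein-binding microarrays carrying double-stranded probes with 34-nt variable regions, incubated 1 h with ligand-free nuclear receptor dimers. Partner-specific antibodies detected binding, and scanned fluorescence was regression-normalized.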

[2] = system: LXRa:RXRa (NR concentration 270 nM, RXRa partner concentration 90 nM)
Summary of the method: as §1

[3] = system: LXRa homodimer (NR concentration 270 nM)
Summary of the method: as §1

[4] = system: LXRb:RXRa (NR concentration 270 nM, RXRa partner concentration 90 nM)
Summary of the method: as §1

[5] = system: LXRb homodimer (NR concentration 270 nM)
Summary of the method: as §1

[6] = system: PPARa:RXRa (NR concentration 270 nM, RXRa partner concentration 90 nM)
Summary of the method: as §1

[7] = system: PPARg:RXRa (NR concentration 180 nM, RXRa partner concentration 90 nM)
Summary of the method: as §1

[8] = system: PPARg:RXRa 270nM:90nM, anti-RXR (NR concentration 270 nM, RXRa partner concentration 90 nM)
Summary of the method: as §1

[9] = system: PPARg:RXRa 30nM:10nM, anti-RXR (NR concentration 30 nM, RXRa partner concentration 10 nM)
Summary of the method: as §1

[10] = system: PPARg:RXRa 90nM:30nM, anti-RXR (NR concentration 90 nM, RXRa partner concentration 30 nM)
Summary of the method: as §1

[11] = system: PPARg:RXRa DBDmut IVT, anti-RXR (DBD mutation: RXRa K156A/R161A, NR concentration 270 nM, RXRa partner concentration 90 nM)
Summary of the method: as §1

[12] = system: PPARg:RXRa IVT, anti-PPARg (NR concentration 270 nM, RXRa partner concentration 90 nM)
Summary of the method: as §1

[13] = system: PPARg DBDmut:RXRa IVT, anti-PPARg (DBD mutation: PPARg1 K132A/R137A, NR concentration 270 nM, RXRa partner concentration 90 nM)
Summary of the method: as §1

[14] = system: PPARg DBDmut IVT, anti-PPARg (DBD mutation: PPARg1 K132A/R137A, NR concentration 270 nM)
Summary of the method: as §1

[15] = system: PPARg homodimer (NR concentration 180 nM)
Summary of the method: as §1

[16] = system: PXR:RXRa (NR concentration 270 nM, RXRa partner concentration 90 nM)
Summary of the method: as §1

[17] = system: PXR homodimer (NR concentration 270 nM)
Summary of the method: as §1

[18] = system: RARa:RXR (NR concentration 270 nM, RXRa partner concentration 90 nM)
Summary of the method: as §1

[19] = system: RARa homodimer (NR concentration 270 nM)
Summary of the method: as §1

[20] = system: RARb:RXRa (NR concentration 270 nM, RXRa partner concentration 90 nM)
Summary of the method: as §1

Sequence	PBM binding z-score [1]	PBM binding z-score [2]	PBM binding z-score [3]	PBM binding z-score [4]	PBM binding z-score [5]	PBM binding z-score [6]	PBM binding z-score [7]	PBM binding z-score [8]	PBM binding z-score [9]	PBM binding z-score [10]	PBM binding z-score [11]	PBM binding z-score [12]	PBM binding z-score [13]	PBM binding z-score [14]	PBM binding z-score [15]	PBM binding z-score [16]	PBM binding z-score [17]	PBM binding z-score [18]	PBM binding z-score [19]	PBM binding z-score [20]
CCTTACGGGACACTCCAGGTTATAGCATCGGAGT	0.0463	0.511	0.714	-0.359	-0.449	0.0174	0.619	-0.335	-0.0425	-0.27	0.616	0.708	-0.0587	-0.578	0.252	0.0254	0.23	0.561	-0.181	0.356
AGAATGAGGCTACCAAAGATCAGGGAAACGCTTG	-0.398	0.883	-0.337	-0.482	-1.07	0.361	0.85	0.0255	-0.0527	0.1	1.61	0.854	0.153	-0.213	-0.49	-0.51	-0.439	-0.0885	-0.557	0.164
CCAGACGGGTGAAAGGTAACTCAGTCTGGTACGC	0.176	0.178	-0.5	0.239	-0.986	2.87	4.88	5.6	3.4	5.98	0.482	2.35	-1	-1.51	0.107	0.559	-0.486	1.55	-0.431	0.652
CGTCCAAGGGCATAGGAGGTCAGTGAAGACAGAT	3.02	5.05	1.32	2.56	-0.901	3.11	1.15	1.38	-0.000502	0.667	0.6	2.11	-0.528	-0.863	1.67	4.38	1.16	3	0.923	3.53
ACTATTAGTTGAGACGAGGGCACCCGATAGGTTG	0.0849	0.0854	-0.0764	0.0614	0.318	0.202	0.813	0.197	0.108	0.163	-0.207	0.476	0.77	0.797	-0.607	1.33	0.328	1.2	0.511	0.966
TCTTCTAGATCAGCAGGTTAAGAAAGCTGGCCAA	0.108	0.0628	-0.37	0.225	0.0387	0.759	-0.499	1.53	2.84	2.08	1.75	0.956	-0.541	-0.141	-0.0964	0.0261	-0.795	0.252	-0.167	0.235
AGAACGAGGGCACGCTGAGCTGATAGCAGAGTAG	0.647	0.277	-0.751	-0.0518	-0.909	1.98	1.91	1.81	0.448	0.908	4.56	3.89	0.483	-0.228	0.179	-0.0742	-0.541	0.485	-0.937	2.39
ACTCGTAGGACAAAGGTCAGAGCTACGCCAGTGA	3.9	4.29	1.39	3.3	0.607	5.11	7.99	7.75	6.47	8.26	1.2	3.67	0.241	0.756	4.17	3.73	0.25	4.94	1.41	4.18
AGTACGAGGGCACGCTGAGTTGATAGCAGAGTAG	0.909	0.941	-0.408	0.078	-0.497	1.63	1.26	0.976	-0.181	0.652	2.66	2.52	0.166	0.462	0.0101	1.4	0.398	0.957	-0.0662	2.64
GCTTACGGGTCTAAGGTTATAGCATGAATAGAAT	0.749	0.664	-0.0717	1.2	-0.249	2.66	3.28	4.67	3.06	4.64	0.0529	0.754	0.306	0.266	0.501	0.939	0.427	1.66	0.142	1.02
TCTAGCAGGCCAGAGGGTCACTCAAGAGGTACGG	0.812	1.03	-0.601	0.926	-1.51	2.39	1.43	2.72	2.09	2.57	0.944	0.645	-0.27	-1.24	0.106	1.57	-0.442	2.03	-0.734	2.09
TCTTGTAGATCAAGGGTTAAGAAAGCCGAAGCCT	0.439	0.813	-0.616	0.958	-0.606	3.12	5.36	6.4	5.41	7.18	1.55	2.33	0.632	-0.0594	1.12	0.471	-0.23	1.06	-0.354	0.694
TGAATGAGGTTATGAGATCAGGGAACGTTGCAAA	1.67	1.4	-0.558	0.95	-0.381	3.11	1.64	1.96	0.899	1.31	1.33	2.1	0.285	-0.0697	0.328	0.684	0.16	1.57	-0.0238	1.39
TCTTGTAGATAAGCAGGTTAAGAAAGCTGGCCAA	0.562	0.358	-0.156	-0.00905	-0.669	0.533	-0.481	1.19	2.41	1.65	1.32	0.184	0.000724	-0.186	0.0505	0.206	-0.278	0.402	0.154	0.0488
